Rows were chosen to be rich in hits. Some 1.8% of all compounds tested hit in one or more screens of this group.
HEK293 tox – cytotoxicity counter-screen for GLP-1 receptor inverse agonists; HEK293 cAMP-luciferase reporter cells, luminescence, 24 h; actives 0.13% (n = 410,000); Potency, µM (top dose mostly 38.3 µM), inactives show top-dose activity change, negative = inhibition, usual class: inhibitors; AID 624418;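 further: loss of luciferase light is scored as toxicity; on the % scale 0 is the no-effect control and ±100 the full control effect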
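Compound-treated cells are incubated 24 hr at 37 deg C under 5% CO2 after a 12 hour attachment period, then luciferase detection reagent is added and luminescence is measured following 12 min at room temperature; lowered signal indicates toxicity.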
GLP1R ag – agonists of human GLP-1 receptor. Potency, µM (top dose mostly 45.6 µM), without a hit: at the top dose activation, hits mostly activators. actives 0.007% (n = 380,000). AID 624172. HEK293 GLP-1R CRE-luciferase, luminescence, 4-6 h; cells express a hypersensitive GLP-1R form. P43220; further: % of control where 0% means no effect
Target sequence (P43220 whole entry, looked up): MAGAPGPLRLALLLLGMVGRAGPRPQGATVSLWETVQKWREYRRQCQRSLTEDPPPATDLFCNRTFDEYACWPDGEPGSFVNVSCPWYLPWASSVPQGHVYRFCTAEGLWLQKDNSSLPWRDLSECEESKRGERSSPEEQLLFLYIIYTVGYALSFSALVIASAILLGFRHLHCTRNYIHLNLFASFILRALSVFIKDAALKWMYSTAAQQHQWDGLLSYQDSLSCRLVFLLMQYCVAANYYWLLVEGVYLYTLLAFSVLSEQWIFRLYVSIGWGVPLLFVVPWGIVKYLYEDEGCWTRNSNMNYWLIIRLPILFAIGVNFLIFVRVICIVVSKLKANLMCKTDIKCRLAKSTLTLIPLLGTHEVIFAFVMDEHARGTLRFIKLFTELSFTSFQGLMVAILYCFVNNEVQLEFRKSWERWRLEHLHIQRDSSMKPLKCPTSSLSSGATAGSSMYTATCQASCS
GLP-1R inv ag – inverse agonists of human GLP-1 receptor; AID 624417; actives 1.6% (n = 410,000); HEK293 GLP-1R CRE-luciferase, luminescence, 24 h; GLP-1R form is constitutively active; Potency, µM (series often up to 38.3 µM), for inactives: top-dose activity change, negative = inhibition, most hits filed as inhibitors; P43220; further: on the % scale 0 is the no-effect control and ±100 the full control effect; nearly all actives have a fitted effect of over 55% in size
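Readout was luciferase luminescence, measured 12 min after detection reagent at room temperature. Beforehand, GLP-1R reporter HEK293 cells had sat 12 h, then received compounds for 24 hr at 37 deg C.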
GCN5L2 inh – blocks human GCN5L2 histone acetyltransferase; GCN5L2 HAT assay, ThioGlo1 CoA-SH fluorescence; Q92830; actives 0.21% (n = 390,000); Potency, µM (doses to about 58.9 µM), without a hit: at the highest dose activity change, negative = inhibition, actives largely listed as inhibitors; further: on the % scale 0 is the no-effect control and ±100 the full control effect
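Fluorescence readout, Ex340nm/Em540nm: ThioGlo1 (50uM final) reacts with free CoA thiol released as 20nM GCN5L2 acetylates H3(1-25) peptide (75uM) using acetyl-CoA (70uM). Compound and enzyme sat 15 min beforehand; 20 min room-temperature reaction.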
RGS4 inhibitor – inhibitors of human regulator of G protein signaling 4; Transcreener GDP fluorescence polarization, RGS4-accelerated GTP hydrolysis; actives 0.039% (n = 390,000); P49798; Potency, µM (series often up to 114 µM), inactives show top-dose activity change, negative = inhibition, most hits filed as inhibitors; further: on the % scale 0 is the no-effect control and ±100 the full control effect; nearly all actives have a fitted effect of over 75% in size
Target sequence (P49798 whole entry, looked up): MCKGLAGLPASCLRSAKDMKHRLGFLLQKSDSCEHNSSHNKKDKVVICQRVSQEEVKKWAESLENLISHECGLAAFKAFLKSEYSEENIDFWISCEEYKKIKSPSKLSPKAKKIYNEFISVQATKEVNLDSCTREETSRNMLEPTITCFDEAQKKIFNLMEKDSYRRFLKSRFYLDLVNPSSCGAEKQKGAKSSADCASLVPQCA
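MLSMR compounds (23 nl, pin-transferred) preincubated 10 min at room temperature with a 500nM (2x) first reagent, then RGS4 at 900nM (2x) plus Transcreener GDP mix added; fluorescence polarization (620/688 nm) read before and after 90 min at 30 °C.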
PTHR1 agonist – PTHR1 (human) receptor agonism. HEK293 GP2 PTHR1 cells, GloSensor cAMP luminescence, 1 h. actives 0.075% (n = 410,000). Potency, µM (highest dose often 115 µM), inactives show at the highest dose activation, most hits filed as activators. Q03431; further: nearly all actives have a fitted effect of over 55% in size
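HEK-293-derived GP2 cells expressing PTHR1 and a GloSensor cAMP reporter, 3,000/well, plated overnight, given luciferin plus IBMX (each 0.5 mM as added) for 1 h at 37 °C, then compound for 1 h at 37 °C. Luminescence was read after 15 min at room temperature.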
The depositor's hits bear a star; i = inactive; u = inconclusive; x = no result given; [ ] = another dose, or the depositor's remark. The call rests on the fitted dose curve; in most records, active means well fitted curve in the direction sought with a large enough effect; inconclusive means small, poorly fitted or top-dose-only effect, or another doubt; inactive means no such curve, though single readings can be large; an effect the other way counts as inactive or inconclusive. Potency means the concentration at half of the fitted maximal effect.

SMILES	HEK293 tox	GLP1R ag	GLP-1R inv ag	GCN5L2 inh	RGS4 inhibitor	PTHR1 agonist
O=C(NC(NC(=S)Nc1ccccc1)C(Cl)(Cl)Cl)c1cccc(Cl)c1 (stereo not given)	u	-15%	7.9µM*	-3%	-13%	-90%
COc1ccc(OCC(O)Cn2c(=N)n(Cc3ccccc3)c3ccccc32)cc1 (stereo not given)	7.9µM*	-20%	u	-2%	29%	u
CO/N=C(\Cn1ncc(N2CCCC2)c(Br)c1=O)c1ccc(Cl)cc1	-18%	13%	11µM*	-15%	-14%[11.4 µM]	-1%
COc1cccc(-c2csc(N3CCN(C(=S)Nc4cccc(Cl)c4)CC3)n2)c1	-7%	-7%	10µM*	-20%	-23%	-15%
COc1ccc2nc(C)cc(NCc3cccc(C(F)(F)F)c3)c2c1	u	4%	2.8µM*	-4%	7%	-12%
COc1cccc(NC(=O)C2CCN(S(=O)(=O)c3c(C)noc3/C=C/c3cccs3)CC2)c1	3%	x	u	-19%	8%	-13%
O=C(COc1ccc(Br)cc1CNCCc1ccccc1)NCc1ccccc1	u	3%	10µM*	-3%	-22%[56.9 µM]	-30%
O=S(=O)(Nc1cc(Sc2ncn[nH]2)c(O)c2ccccc12)c1ccccc1	u	-10%	u	22µM*	u	-70%
O=[N+]([O-])c1ccc(N=NN(CCO)CCO)cc1	u	-7%	2%	-4%	8%	i
O=[N+]([O-])c1cc(C(F)(F)F)ccc1Sc1ccc2ccccc2n1	3%	1%	10µM*	4%	-8%	i
CC(C)c1onc(C(=O)N2CCN(C(c3ccccc3)c3ccccc3)CC2)c1[N+](=O)[O-]	27%	-3%	2.5µM*	-1%	15%	-16%
Cc1ccc(S(=O)(=O)NC2c3cccc4cccc(c34)C2Sc2nc(C)cc(C)n2)cc1 (stereo not given)	16%	2%	7.1µM*	-9%	-17%	-13%
CC1Cc2ccccc2N1C(=O)Cn1cc([N+](=O)[O-])cn1 (stereo not given)	-2%	-6%	10%	-18%	-2%	i
O=C(N1CCCCC1)N1CCN(C(c2ccccc2)c2ccccc2)CC1	0%	1%	5µM*	-2%	19%	i
CC1(C(=O)NCc2ccco2)Cc2c(-c3cccc(C(F)(F)F)c3)ccnc2O1 (stereo not given)	u	16%	2.2µM*	x	x	-13%
CC1(C(=O)NCc2cccc3ccccc23)CCN1Cc1ccccc1OC(F)F (stereo not given)	-15%	2%	13µM*	x	x	-27%
CCN(CC)S(=O)(=O)c1ccc(NC(=O)c2nn(C)c3c2CSc2ccccc2-3)cc1	2%	x	-3%	-3%	-16%	i
CCNC(=S)N/N=C/c1cccc(OCc2c(F)cccc2Cl)c1	u	6%	10µM*	-7%	5%	-7%
O=C(NCc1ccccc1Cl)c1ccc(CSc2nc3ccncc3[nH]2)cc1	-4%	8%	10µM*	-7%	1%	-10%
O=C(O)/C=C/c1cnc2ccccc2n1	-5%	-4%	16%	-3%	10%	i
FC(F)C(F)(F)Oc1cccc(Nc2nccn3c(-c4ccc5ccccc5c4)cnc23)c1	-5%	-1%	11µM*	x	x	-73%
CC1(C(=O)NS(=O)(=O)Cc2ccccc2)CCN1C(=O)C1(c2ccc(Cl)cc2)CCC1 (stereo not given)	2%	-1%	u	x	x	i
Cc1nc2ccccc2n1CCc1nc2c3ccccc3nc(SCC(=O)NCc3ccco3)n2n1	10µM*	-1%	u	-11%	-43%[56.9 µM]	i
Cc1ccc(CCNC(=O)c2ccc3c(c2)N(Cc2ccc(F)cc2)CCS3)cc1	0%	x	-25%	-12%	-12%	-21%
COc1ccc2nc(C)cc(Nc3ccccc3O)c2c1	u	-1%	u	-6%	-91%[56.9 µM]	i
SMILES	HEK293 tox	GLP1R ag	GLP-1R inv ag	GCN5L2 inh	RGS4 inhibitor	PTHR1 agonist
O=C(NC(=S)N1CCCCCC1)c1ccccc1Cl	5µM*	0%	u	-4%	17%	u
COc1ccc(N(C(=O)c2ccccc2C)S(=O)(=O)c2ccc(C)cc2)cc1	-3%	x	10µM*	-6%	-7%	-9%
C#CCn1c(=O)c2c(nc(/C=C/c3cccc(OC)c3)n2C)n(CCCO)c1=O	x	x	x	-20%	x	x
CCn1c2ccccc2c2cc(NC(=O)N3CCCCC3)ccc21	-8%	17%	10µM*	x	x	-25%
C=CCNC(=S)NNc1nc2c(c(=O)[nH]1)C1(CCCCC1)Cc1ccccc1-2	-17%	0%	10µM*	-8%	-25%	-57%
Cn1c(Sc2ccccc2Cl)c(C=O)c2ccccc21	-13%	10%	u	-19%	-3%	-41%
O=C1C(Nc2ccccc2)=C(N2CCCCC2)C(=O)c2ccccc21	-11%	-7%	u	-4%	-19%	-10%[57.5 µM]
C=CCNS(=O)(=O)NC(=O)C1=C(N2CCCC2)COC1=O	0%	0%	-4%	1%	3%	i
COc1ccc(C(=O)CSc2nc(-c3ccccn3)nc(C)c2Cl)cc1	11µM*	2%	u	-6%	-2%	-40%
NC(=O)CC(NC(=O)c1ccc(Br)cc1)c1ccc(N2CCCCCC2)c([N+](=O)[O-])c1 (stereo not given)	-27%	17%	11µM*	u	-2%	-20%
Cn1c(CO)cnc1SCC(=O)c1ccc(Cl)cc1	-28%	-5%	7.1µM*	-6%	-27%	-33%
CC1CCCC(C)N1C(=O)COC(=O)c1ccccc1O (stereo not given)	2%	5%	-29%	-3%	23%	-18%
NC(=O)c1cccc(-c2cnc(N)c(C(=O)c3cccnc3)n2)c1	-14%	-12%	3.5µM*	x	-7%	8%
CCCC(O)(c1ccccc1)C(CN1CCOCC1)c1ccccc1 (stereo not given)	0%	3%	u	-9%	-21%	i
COc1ccc(NC(=O)CN(Cc2ccccc2)S(=O)(=O)c2ccc(C)cc2)cc1Cl	-5%	x	10µM*	-1%	13%	-36%
O=C(CN1C(=O)NC2(CCCc3ccccc32)C1=O)N1CCCCC1 (stereo not given)	6%	-6%	3%	-3%	17%	i
COc1ccc(Cc2noc(=O)[nH]2)cc1	9%	-3%	-5%	x	x	i
